# Results: PubChem BioAssay (NCI)
# Compounds without any hit were thinned out: in the full panel of roughly 83,000, 20% have a hit.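 Assay: single dose, 48 h. Readout: percent growth (0 = no net growth; negative = cell death). Active: <10.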 Values without a mark were called inactive. The source made the active and inactive calls.
# How the values were obtained:
# Assay in all cases: NCI-60 one-dose screen, 48 h (100 = growth as untreated, 0 = no growth, -100 = all killed)
# Settings in all cases: 10 µM unless noted
# SR leukemia = system: SR leukemia
# RPMI-8226 leukemia = system: RPMI-8226 leukemia
# OVCAR-8 ovarian = system: OVCAR-8 ovarian
# OVCAR-5 ovarian = system: OVCAR-5 ovarian
# OVCAR-4 ovarian = system: OVCAR-4 ovarian
# SK-OV-3 ovarian = system: SK-OV-3 ovarian
# IGROV1 ovarian = system: IGROV1 ovarian
# OVCAR-3 ovarian = system: OVCAR-3 ovarian
# HS 578T breast = system: HS 578T breast
# NCI/ADR-RES ovarian = system: NCI/ADR-RES ovarian
# T-47D breast = system: T-47D breast
# BT-549 breast = system: BT-549 breast
# MDA-MB-435 melanoma = system: MDA-MB-435 melanoma
# SW-620 colon = system: SW-620 colon
# MCF7 breast = system: MCF7 breast
# HCT-116 colon = system: HCT-116 colon
# HCC-2998 colon = system: HCC-2998 colon
# KM12 colon = system: KM12 colon
Compound,growth (SR leukemia),growth (RPMI-8226 leukemia),growth (OVCAR-8 ovarian),growth (OVCAR-5 ovarian),growth (OVCAR-4 ovarian),growth (SK-OV-3 ovarian),growth (IGROV1 ovarian),growth (OVCAR-3 ovarian),growth (HS 578T breast),growth (NCI/ADR-RES ovarian),growth (T-47D breast),growth (BT-549 breast),growth (MDA-MB-435 melanoma),growth (SW-620 colon),growth (MCF7 breast),growth (HCT-116 colon),growth (HCC-2998 colon),growth (KM12 colon)
Cc1cc(N2CCCC2)nc(N(CCNc2ccnc3cc(Cl)ccc23)Cc2ccco2)n1,-14.9% (active),-42.3% (active),57%,25.3%,38.6%,65.5%,4.93% (active),13.8%,62.1%,18.4%,12.4%,22.3%,44%,25.5%,17.9%,-50.9% (active),76.6%,50%
C=C(C)[C@@H]1CC[C@]2(C(=O)N3CCN(C)CC3)CC[C@]3(C)[C@H](CC[C@@H]4[C@@]5(C)C/C(=C/c6ccc(C(F)(F)F)cc6)C(=O)C(C)(C)[C@@H]5CC[C@]43C)[C@@H]12,76.9%,86.1%,97.4%,94.9%,103%,101%,102%,103%,99.4%,96.8%,79.9%,102%,97.2%,99.5%,87.5%,89.8%,107%,97%
CSc1ccc(N(C)c2nc(C)nc3c2CCC3)cc1,1.95% (active),23.5%,12%,33.2%,38.2%,19.5%,31.3%,5.43% (active),29.8%,8.05% (active),64.5%,23.6%,-12.8% (active),28.1%,16%,0.112% (active),8.45% (active),8.57% (active)
C=C1C(=O)O[C@H]2[C@H]1CC/C(Cn1cc(-c3ccc(F)cc3)nn1)=C\CC[C@@]1(C)O[C@@H]21,-15.1% (active),-34.1% (active),-16% (active),-1.87% (active),13.7%,102%,-40.3% (active),-91.3% (active),58.1%,35.6%,-48.1% (active),43.5%,-31.4% (active),-40.6% (active),-55.6% (active),-86% (active),-11.6% (active),54.6%
O=C(NO)c1ccc(Cn2c(=O)n(CCc3ccc(O)cc3)c(=O)c3ccccc32)cc1,16.5%,31.6%,36.2%,86%,56.4%,86.7%,74.9%,18.9%,58.8%,92.8%,11.8%,65.7%,-15.6% (active),22.4%,44.5%,24.9%,79%,22.7%
Fc1ccc(Nc2ccc3c(OCCCN4CCOCC4)cccc3n2)cc1F,28%,41.3%,117%,67.8%,79%,96.9%,82.4%,85.8%,67.5%,76.9%,78%,86.1%,78.7%,47.6%,61.3%,78.5%,66.3%,16.1%
Nc1c2c(nc3ccc(Cl)cc13)CC(c1ccccc1)CC2=O (stereo not given),14.3%,25.8%,72.1%,73.2%,89.2%,76.9%,38.3%,20.6%,73.5%,22.5%,54.1%,39.8%,-39.7% (active),24.8%,19%,20.3%,67.3%,26.4%
O=C1NC(c2ccc(Cl)c(Cl)c2)=C/C1=C\c1ccccc1,17.1%,48.3%,74.4%,73.2%,-36.6% (active),100%,59.2%,50.8%,66.3%,83.7%,12.5%,86.2%,86.6%,56.8%,63.1%,26.5%,103%,89.2%
CC/C=C\C[C@H]1CC=C2C(=O)C=C[C@@H]2CC=CCCCC(=O)O[C@@H](CCCCC)CC=C2C(=O)C=C[C@@H]2CC=CCCCC(=O)O[C@@H](CCCCC)CC=C2C(=O)C=C[C@@H]2CC=CCCCC(=O)O[C@@H](CCCCC)CC=C2C(=O)C=C[C@@H]2CC=CCCCC(=O)O1,2.79% [7.9 µM] (active),0.23% [7.9 µM] (active),-21.9% [7.9 µM] (active),75.1% [7.9 µM],21.6% [7.9 µM],73.4% [7.9 µM],8.16% [7.9 µM] (active),-14% [7.9 µM] (active),41.9% [7.9 µM],92.6% [7.9 µM],29.5% [7.9 µM],-17.3% [7.9 µM] (active),-23.1% [7.9 µM] (active),9.77% [7.9 µM] (active),20.4% [7.9 µM],-53.6% [7.9 µM] (active),88.6% [7.9 µM],21.1% [7.9 µM]
Fc1ccc(Nc2nc(Nc3ccc(-c4nc5ccccc5[nH]4)cc3)nc(N3CCCC3)n2)cc1,10.7%,-11.6% (active),81.7%,97.4%,88.6%,75.1%,83%,94.4%,84.6%,63%,44.6%,85.1%,98.1%,0.692% (active),32.7%,-53.6% (active),55.7%,83.8%
O=C(NCN1C(=O)c2cccc3cccc(c23)C1=O)N1CCC(Cc2ccccc2)CC1,89.6%,87.8%,102%,104%,98.8%,91.3%,100%,109%,95.8%,102%,88%,98.4%,104%,100%,87.5%,87%,109%,99.4%
CC1(C)CC[C@]2(CO)CC[C@]3(C)C(=CC[C@@H]4[C@@]5(C)CC[C@H](NCO)C(C)(C)[C@@H]5CC[C@]43C)[C@@H]2C1,-34.7% (active),-29.1% (active),-35.6% (active),2.64% (active),-32.5% (active),70.8%,-56% (active),-66.2% (active),11.4%,-64.8% (active),4.47% (active),59.1%,-5.37% (active),-71.9% (active),-26.3% (active),-78.2% (active),6.82% (active),-80.7% (active)
C=CC(=O)N[C@H](Cc1ccc(-c2cc(Cl)cc(Cl)c2)cc1)[C@H](O)[C@@H](O)C(=O)O,81.6%,82.7%,90.9%,96%,96.9%,78.6%,96.7%,101%,95.5%,101%,90%,87.4%,102%,98.1%,87%,75.5%,109%,99.3%
CCCCC[C@H]1C/C=C2/C(=O)C(Cl)=C[C@@H]2C/C=C\CCCC(=O)O[C@@H](CCCCC)C/C=C2/C(=O)C(Cl)=C[C@@H]2C/C=C\CCCC(=O)O1,-7.23% (active),-13.6% (active),-13.9% (active),-44.4% (active),16%,-21.4% (active),-44.4% (active),-82.7% (active),32.4%,19.8%,-20.3% (active),-52.7% (active),-16.1% (active),-41.6% (active),-42.1% (active),-98.7% (active),-88.6% (active),-73% (active)
C/C(=N\Nc1cc(C)c2cc(C)ccc2n1)c1ccccn1,0.29% (active),-33.4% (active),-60% (active),-33.3% (active),-83.1% (active),25.4%,-35.9% (active),-40.6% (active),45.9%,1.12% (active),-50.4% (active),21.2%,-89.4% (active),-81.3% (active),-76.1% (active),-72.6% (active),-25.9% (active),-46.9% (active)
